Source: PMC5540273 (PLoS ONE, 2017)

System: CDK2
Details: concentration: 1 μM, replicates: in singlicate; n = 1
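Also: KINOMEscan kinase panel screen.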

| Structure (SMILES) | %Inh [%] |
| --- | --- |
| N#CC1(c2cccc(C(=O)Nc3cccc(Oc4ccc5nc(NC(=O)C6CC6)sc5n4)c3)c2)CC1 | 0 |
| Cc1ccc(C)c(NC(=O)Nc2ccc(C)c(-c3ccc(C(=O)Nc4ccncc4)cc3)c2)c1 [GSK1398473] | 0 |
| O=C(Nc1n[nH]c2nc(-c3ccccc3O)ccc12)C1CC1 [SB-711880] | 37 |
| CCn1c(-c2nonc2N)nc2c(-c3ccccc3)ncc(OCCCN)c21.O=C(O)C(F)(F)F.O=C(O)C(F)(F)F [GSK260205] | 0 |
| Cl.Cl.NC(CNC(=O)c1cc(Br)c(-c2ccnc3[nH]ccc23)s1)c1ccccc1 (stereo not shown) [GSK1322949] | 0 |
| CCOc1nccc(-c2c(-c3ccc(F)cc3)ncn2C2CCNCC2)n1 [SB-249175] | 5 |
| COc1cccc2c(-c3ccncc3)c(-c3ccc(F)cc3)nn12 [GW468513] | 4 |
| CC(C)c1nc(-c2cccc(NS(=O)(=O)c3c(F)cccc3F)c2)c(-c2ccnc(Nc3ccc(N4CCOCC4)nc3)n2)s1.Cl [GSK1723980] | 99.1 |
| O=C(Nc1n[nH]c2cc(-c3cccs3)ccc12)C1CC1 [SB-731284] | 65 |
| Cc1ccc(NC(=O)c2cccc(N3CCCCC3)c2)cc1-c1ccc(C(=O)NCC2CC2)cc1 [GSK1917008] | 2 |
| Cl.O=C(Nc1ccc(Oc2ccc3[nH]c(NC(=O)c4ccco4)nc3c2)cc1)Nc1cc(C(F)(F)F)ccc1F [GW683134] | 0 |
| Cn1cc(-c2ccc3c(c2)CCN3C(=O)Cc2cc(F)cc(C(F)(F)F)c2)c2c(N)ncnc21 [GSK2635225] | 6 |
| COc1cc(Nc2nccc(N3CCC(NS(=O)(=O)c4ccc(NC(C)=O)cc4)CC3)n2)cc(OC)c1OC [GSK1379825] | 0 |
| O=C1NC(=O)C(c2ccccc2Cl)=C1Nc1cccc(Cl)c1 [SB-342409] | 1 |
| Cc1cc(-c2ccnc(Nc3cccc(C#N)c3)n2)cc(C)c1O [GSK1440913] | 68 |
| CC(C)NCC(Cc1ccccc1)NC(=O)c1cc(Br)c(-c2ccnc3[nH]ccc23)s1.Cl.Cl (stereo not shown) [GSK1383281] | 0 |
| Nc1ncc(-c2ccc3nccc(-c4ccncc4)c3c2)cc1S(=O)(=O)N1CCCCC1 [GSK1693850] | 0 |
| COc1cc(Nc2ccnc3cc(-c4ccncc4)ccc23)cc(OC)c1OC.Cl [GW494610] | 1 |
| COC(=O)Nc1nc2ccc(Oc3ccc(NC(=O)Nc4cc(C(F)(F)F)ccc4F)cc3)cc2[nH]1.Cl [GW654607] | 30 |

| Structure (SMILES) | %Inh [%] |
| --- | --- |
| c1ccc(Oc2ccc(Nc3ccnc4cc(-c5ccc(CN6CCCCC6)o5)ccc34)cc2)nc1 [GW567143] | 0 |
| COc1cccc(CC(=O)N2CCc3cc(-c4cn(C)c5ncnc(N)c45)ccc32)c1 [GSK2608899] | 18 |
| COc1ccc(C)c(Nc2ccnc(Nc3ccc(-c4cnc[nH]4)cc3)n2)c1.Cl [GW784041] | 0 |
| CCNC(=O)/C=C/c1n[nH]c2cc(Sc3ccccc3C(=O)NC)ccc12 | 0 |
| Cl.N#CCc1ccc(Nc2nccc(Nc3ccc(Oc4ccccc4)cc3)n2)cc1 [GW639905] | 0 |
| CC(=O)Nc1cn2nc(Oc3cccc(NC(=O)c4cccc(C(F)(F)F)c4)c3)ccc2n1 | 2 |
| CCNc1nccc(-c2c(-c3ccc(F)cc3)ncn2C2CCN(C)CC2)n1 | 0 |
| COC(=O)Nc1nc2cc(Oc3ccc(NC(=O)Nc4cccc(SC)c4)cc3)ccc2[nH]1.Cl [GW697999] | 0 |
| Fc1cc(Cl)ccc1Nc1ccnc2cc(-c3ccc(CN4CCOCC4)o3)ccc12 [GW560109] | 0 |
| NCCC(NC(=O)c1cc(Br)c(-c2ccnc3[nH]ccc23)s1)c1ccccc1.O=C(O)C(F)(F)F.O=C(O)C(F)(F)F (stereo not shown) [GSK1307810] | 0 |
| Cc1ccc(O)cc1Nc1ccnc2cc(-c3ccc(CN4CCCCC4)o3)ccc12 [GW557777] | 0 |
| CCn1cnc2c(NCc3ccccc3)ncnc21 [SKF-96418] | 0 |
| CN(c1ccc(F)c(NC(=O)c2cccc(OC(C)(C)C#N)c2Cl)c1)c1ccc2nc(NC(=O)C3CC3)sc2n1 | 0 |
| Cn1cc(-c2ccc3c(c2)CCN3C(=O)Cc2cc(F)cc(F)c2F)c2c(N)ncnc21 [GSK2634140] | 8 |
| CN(C)c1ncnc2nc[nH]c12 [SKF-31736] | 0 |
| O=C(O)C(F)(F)F.O=c1[nH]ccc2nc(N[C@@H]3CCNC3)nc(Nc3ccc4c(c3)S(=O)(=O)CC4)c12 [GSK2181306] | 62 |
| Cn1cc(-c2cnc(N)c3c(-c4ccc5c(c4)CCN5C(=O)Cc4ccccc4)csc23)cn1 [GSK2593074] | 0 |
| Cc1ccc(NC(=O)c2ccc(Cl)c(Cl)c2)cc1-c1ccc(C(=O)Nc2ccncc2)cc1 [GSK1398460] | 0 |
